Experiment [1] is described as follows: NCI Yeast Anticancer Drug Screen. Data for the rad50 strain (AID 155).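 Note: 0% = growth of vehicle-only cultures of the same strain.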 Conditions: S. cerevisiae rad50 strain growth inhibition, hits give high values; at 50.0 µM unless noted. The method, boiled down: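 Relative growth inhibition (compound vs vehicle) was measured in yeast with a defined repair-gene alteration.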
Experiment [2] in a line: NCI Yeast Anticancer Drug Screen. Data for the mec2-1 strain (AID 157). Conditions: S. cerevisiae mec2-1 strain, hits give high values; at 50.0 µM unless noted. In short, it runs like this:
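mec2-1 yeast strain, carrying an alteration in DNA damage repair or cell cycle control, was exposed to compounds; growth inhibition was measured relative to vehicle-treated controls.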

Experiment [3] in a line: NCI Yeast Anticancer Drug Screen. Data for the sgs1 mgt1 strain (AID 161).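 Note: 0% = growth of cultures given vehicle only.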 Conditions: S. cerevisiae sgs1 mgt1 strain, hits give high values; at 50.0 µM unless noted. The method, boiled down: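 Growth of a repair-deficient yeast mutant was monitored after compound treatment and expressed as inhibition relative to vehicle-treated cultures.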
Experiment [4] in a line: NCI Yeast Anticancer Drug Screen. Data for the cln2 rad14 strain (AID 165).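 Note: 0% = growth equal to vehicle treated cultures.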 Conditions: S. cerevisiae cln2 rad14 strain, hits give high values; at 50.0 µM unless noted. The method, boiled down: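 Yeast carrying cln2 and rad14 alterations (cell cycle control and DNA damage repair) were exposed to compounds. Growth inhibition was measured against vehicle-treated controls.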

Experiment [5] in a line: NCI Yeast Anticancer Drug Screen. Data for the bub3 strain (AID 167). The following applies: S. cerevisiae bub3 mutant strain, hits give high values; at 50.0 µM unless noted. The method, boiled down:
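Screening used yeast with an engineered genetic alteration affecting cell cycle control. Compound-exposed cultures were compared with vehicle cultures, and reduced growth was taken as inhibition.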

Experiment [6] is described as follows: NCI Yeast Anticancer Drug Screen. Data for the mlh1 rad18 strain (AID 175). The following applies: S. cerevisiae mlh1 rad18 strain growth inhibition, hits give high values; at 50.0 µM unless noted. The method, boiled down: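 Growth inhibition of the yeast strain was measured after compound exposure and expressed relative to vehicle-treated controls. The strain carries defined defects in DNA damage repair.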

Each structure is given as a SMILES string. Compounds without any hit were thinned out: in the full panel of roughly 79,000, 15% have a hit. Unmarked numbers belong to inactive results. The source made the active and inactive calls. Cut-off read from the data, not from the text of the source: active = growth inhibition above about 70%; inactive = the rest.

As to `COc1cc(C(=O)N(C)C)cc(OC)c1OC`, the growth inhibition was -1.25% in experiment [1]; 2.65% in experiment [2]; -6.6% in experiment [3]; 2.25% in experiment [4]; -4% in experiment [5]; 5.5% in experiment [6].
On to `BrCC1CN=C(c2ccccc2)O1` (stereo not given), for which the growth inhibition in experiment [1] is -5.55%; in experiment [2], -4%; in experiment [3], 2.65%; in experiment [4] it was -26.1%; in experiment [5], 1.6%; in experiment [6], -2.95%.
Consider `CON1C(=O)C(c2ccccc2)c2ccccc21` (stereo not given), for which the growth inhibition in experiment [1] was 58%; in experiment [2], 22.6%; in experiment [3] it was 47.8%; in experiment [4], 3.1%; in experiment [5], 10.7%; in experiment [6], 6.65%.
For the compound `NC(=O)Nc1ccc(/C=C\c2ccnc3ccccc23)cc1`, the growth inhibition is -19.7% in experiment [1]; 2.5% in experiment [2]; 4.95% in experiment [3]; -31.9% in experiment [4]; -15.9% in experiment [5]; -9.45% in experiment [6].
`N#Cc1[nH]c(=O)n(-c2ccccc2)c1N`: the growth inhibition is -40.2% in experiment [1]; -57.8% in experiment [2]; -60.2% in experiment [3]; -22.4% in experiment [4]; -17.2% in experiment [5]; -37% in experiment [6].
On to `CN(/C(=C/C(=O)c1ccccc1)C(=O)c1ccccc1)/C(=C/C(=O)c1ccccc1)C(=O)c1ccccc1`, for which the growth inhibition in experiment [1] was -27.4%; in experiment [2], 3.2%; in experiment [3], -0.95%; in experiment [4], -5.25%; in experiment [5], -4.5%; in experiment [6], 26.8%.
`CC1(CO)C2CCC(CC2)C1CO` (stereo not given): the growth inhibition is -3% in experiment [1]; 1.85% in experiment [2]; -4.4% in experiment [3]; -20.2% in experiment [4]; -5.1% in experiment [5]; 2.5% in experiment [6].
Take `O=C(CNC(=O)C(CSC(c1ccccc1)c1ccccc1)NC(=O)C(CSC(c1ccccc1)(c1ccccc1)c1ccccc1)NC(=O)OCc1ccccc1)OC(c1ccccc1)c1ccccc1` (stereo not given): the growth inhibition is 4.15% in experiment [1]; 3.1% in experiment [2]; -6.25% in experiment [3]; -4.25% in experiment [4]; -1.85% in experiment [5]; 20.7% in experiment [6].
In the case of `CC(=O)OCC1COC(c2ccc(C)cc2)O1` (stereo not given), the growth inhibition in experiment [1] was 12.9%; in experiment [2], -2.1%; in experiment [3], -13.8%; in experiment [4], -2.5%; in experiment [5], -4.45%; in experiment [6], -11.8%.
`CC1(C)SC(c2ccccc2)SC(c2ccccc2)S1` (stereo not given): the growth inhibition in experiment [1] was 13.7%; in experiment [2], 1.4%; in experiment [3], -3.3%; in experiment [4], 3.25%; in experiment [5], -0.8%; in experiment [6], 17.4%.
Consider `CC1=CCC(CC2CO2)C1(C)C` (stereo not given), for which the growth inhibition was -27.6% in experiment [1]; -48.4% in experiment [2]; -17.2% in experiment [3]; -9.95% in experiment [4]; -35.2% in experiment [5]; -31.1% in experiment [6].
For `OC(CN1CCCC2CCCCC21)c1cc2c(c3ccccc13)CCCC2` (stereo not given), the growth inhibition is 98.2% (active) in experiment [1]; 96.7% (active) in experiment [2]; 99.5% (active) in experiment [3]; 93.7% (active) in experiment [4]; 98.5% (active) in experiment [5]; 99.5% (active) in experiment [6].
As for `Cc1ccc(S(=O)(=O)CBr)cc1`, the growth inhibition in experiment [1] was 5.35%; in experiment [2], 14%; in experiment [3] it was 6.9%; in experiment [4], 3.3%; in experiment [5] it was 4.6%; in experiment [6], 5.2%.
`C#CCN(Cc1ccc2nc(-c3ccccc3)c(Cl)nc2c1)c1cc(OC)c(OC)c(OC)c1`: the growth inhibition was 14.8% in experiment [1]; -12.6% in experiment [2]; -16.9% in experiment [3]; -23.4% in experiment [4]; -26.1% in experiment [5]; 4.75% in experiment [6].
With `O=C(c1ccc(-c2ccccc2)cc1)c1ncc(-c2ccc(-c3ccccc3)cc2)[nH]1`, the growth inhibition in experiment [1] was 15.5%; in experiment [2], 10.7%; in experiment [3], 17.1%; in experiment [4], -4%; in experiment [5] it was 19.1%; in experiment [6], 21.3%.
On to `CSC(N)=Nc1cccc2ccccc12`, for which the growth inhibition in experiment [1] is -44.2%; in experiment [2], -59%; in experiment [3] it was -40.5%; in experiment [4] it was -10.9%; in experiment [5] it was -34.2%; in experiment [6], -41%.
Consider `NNC(=O)CCn1[nH]c(=O)c(Cl)c(Cl)c1=O`, for which the growth inhibition in experiment [1] is 13.9%; in experiment [2] it was 11.8%; in experiment [3], 19.9%; in experiment [4] it was 12.9%; in experiment [5] it was 16.9%; in experiment [6], 11.4%.
On to `NNC(=O)c1c(O)ccc2ccccc12`, for which the growth inhibition was 19.2% in experiment [1]; -28.1% in experiment [2]; 23.4% in experiment [3]; 20.2% in experiment [4]; -4.2% in experiment [5]; 12.6% in experiment [6].
On to `Cc1c(C)c(C(=O)Cc2ccccc2)c(C)c(C(=O)Cc2ccccc2)c1C`, for which the growth inhibition in experiment [1] is 19.6%; in experiment [2], -1.8%; in experiment [3], -15.3%; in experiment [4] it was 12.3%; in experiment [5], 5.55%; in experiment [6], 0.65%.
For `CC(C(C#N)C(N)=O)C(C#N)C(N)=O` (stereo not given), the growth inhibition was 10.2% in experiment [1]; 12.4% in experiment [2]; 5.5% in experiment [3]; -4.4% in experiment [4]; -23.9% in experiment [5]; 14.7% in experiment [6].

For the origin of these results see PubChem BioAssay (NCI).
